Reference: PubChem BioAssay (Tox21)
Where “and” joins values, the source holds several entries; their conditions need not be identical. Equal values may be shown once. Results filed as inconclusive are left out. Calls of active or inactive are those of the source. Unless noted, calls come from the whole dose curve; as a rule, active = well fitted curve in the direction sought with a large enough effect in the repeat runs; inconclusive = weak or mixed curves; inactive = no such curve, though single readings can be large; an effect the other way counts as inactive or inconclusive.

How the values were obtained:
[1] = qHTS assay to identify small molecule antagonists of the estrogen related receptor (ERR) signaling pathway from Tox21 library - cell viability counter screen (AID 1224834); note: nearly all actives have a fitted effect of over 30% in size
Method in brief: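 Compounds in DMSO were pinned onto ERR cells that had been incubated for 6 h, and the plates were held at 37 C for 17.5 h. CellTiter-Fluor reagent was then added and fluorescence was measured after 30 min.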

[2] = target: Luciferin 4-monooxygenase (Photinus pyralis) (UniProt P08659); experiment: qHTS assay to identify small molecule inhibitors of firefly luciferase (AID 1224835); note: nearly all actives have a fitted effect of over 25% in size; note: potency is the fitted concentration of half-maximal effect
Luciferin 4-monooxygenase (Photinus pyralis), sequence (P08659 whole entry, looked up): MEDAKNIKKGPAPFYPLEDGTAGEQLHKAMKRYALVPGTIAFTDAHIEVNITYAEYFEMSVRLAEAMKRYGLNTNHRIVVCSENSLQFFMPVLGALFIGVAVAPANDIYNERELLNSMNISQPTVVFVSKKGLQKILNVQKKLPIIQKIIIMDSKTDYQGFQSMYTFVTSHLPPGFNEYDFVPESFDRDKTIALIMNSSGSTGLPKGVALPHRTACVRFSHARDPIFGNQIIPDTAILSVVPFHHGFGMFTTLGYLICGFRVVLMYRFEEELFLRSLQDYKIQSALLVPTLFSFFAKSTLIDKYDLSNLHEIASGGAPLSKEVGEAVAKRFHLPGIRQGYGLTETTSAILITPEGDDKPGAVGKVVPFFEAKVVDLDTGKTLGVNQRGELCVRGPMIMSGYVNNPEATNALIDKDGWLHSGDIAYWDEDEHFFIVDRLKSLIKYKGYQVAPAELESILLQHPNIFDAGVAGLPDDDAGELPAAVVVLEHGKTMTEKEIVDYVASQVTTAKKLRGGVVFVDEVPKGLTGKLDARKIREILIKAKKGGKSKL
Method in brief: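 Inhibition of purified Photinus luciferase is measured by luminescence. Substrate levels (D-luciferin, ATP) sit at their KM values. Each compound is tested in a concentration series.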

[3] = qHTS assay to identify small molecule agonists of the constitutive androstane receptor (CAR) signaling pathway - cell viability counter screen (AID 1224836); note: nearly all actives have a fitted effect of over 45% in size
Method in brief: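 23 h treatment, 37 C, 5% CO2. Cell line: HepG2 stably expressing hCAR with a CYP2B6-2.2kb construct. Co-treatment: PK11195, 0.75 uM final. Read-out: CellTiter-Fluor fluorescence intensity.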

[4] = qHTS assay to identify small molecule antagonists of the constitutive androstane receptor (CAR) signaling pathway - cell viability counter screen (AID 1224837); note: nearly all actives have a fitted effect of over 45% in size
Method in brief: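 Cells are seeded, rested 4 hr at 37 C/5% CO2, dosed with compound (15-point series) and 50 nM CITCO, incubated a further 23 hr, and then CellTiter-Fluor reagent is added before fluorescence is read. The line is HepG2 with stable hCAR and CYP2B6-2.2kb.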

[5] = target: Nuclear receptor subfamily 1 group I member 3 (Homo sapiens) (UniProt Q14994); experiment: qHTS assay to identify small molecule antagonists of the constitutive androstane receptor (CAR) signaling pathway (AID 1224838);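 note: HepG2 cells stably expressing hCAR with CYP2B6 luciferase reporter stimulated by CITCO; nearly all actives have a fitted effect of over 40% in size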
Nuclear receptor subfamily 1 group I member 3 (Homo sapiens), sequence (Q14994 whole entry, looked up): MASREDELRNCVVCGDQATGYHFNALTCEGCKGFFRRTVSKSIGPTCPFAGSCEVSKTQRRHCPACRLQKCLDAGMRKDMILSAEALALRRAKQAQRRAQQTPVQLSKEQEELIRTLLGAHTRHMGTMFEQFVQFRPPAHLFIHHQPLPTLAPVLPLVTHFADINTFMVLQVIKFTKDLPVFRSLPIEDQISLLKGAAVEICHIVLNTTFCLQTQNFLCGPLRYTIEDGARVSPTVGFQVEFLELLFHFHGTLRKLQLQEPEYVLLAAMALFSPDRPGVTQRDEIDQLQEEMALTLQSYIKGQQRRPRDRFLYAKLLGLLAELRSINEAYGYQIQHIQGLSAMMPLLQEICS
Method in brief: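 Luminescence from a CYP2B6-2.2kb promoter reporter in hCAR-expressing HepG2 cells reflects CAR signaling. Cells received compounds at 15 concentrations and 50 nM CITCO (final), then incubated 24 h at 37 C/5% CO2.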

[6] = target: Nuclear receptor subfamily 1 group I member 3 (Homo sapiens) (UniProt Q14994); experiment: qHTS assay to identify small molecule agonists of the constitutive androstane receptor (CAR) signaling pathway (AID 1224839); note: nearly all actives have a fitted effect of over 15% in size; note: potency is the fitted concentration of half-maximal effect;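 for activation: HepG2 cells stably carrying human CAR and a CYP2B6 luciferase reporter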
Method in brief: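 Compounds tested at 15 concentrations on HepG2 cells stably harbouring hCAR and CYP2B6-2.2kb reporter constructs, co-treated with PK11195 (0.75 uM final), 24 h at 37 C; luminescent reporter signal quantified.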

[7] = qHTS assay to identify small molecule antagonists of the estrogen related receptor signaling pathway with the pleiotropic PPARgamma coactivator (PGC) from Tox21 10K library - cell viability counter screen (AID 1224840; active = well fitted cell-killing curve with a large enough effect in the repeat runs, not every such curve was filed as active; note: nearly all actives have a fitted effect of over 40% in size)
Method in brief: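 Cell viability is measured by CellTiter-Fluor fluorescence in PGC/ERR cells that receive compounds after a 6-hour attachment period and are then incubated 17.5 hours at 37 C.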

[8] = target: Thyrotropin receptor (Homo sapiens) (UniProt P16473); experiment: qHTS assay to identify small molecule agonists of the thyroid stimulating hormone receptor (TSHR) signaling pathway (AID 1224843; calls by dose curve; note: nearly all actives have a fitted effect of over 45% in size; note: potency is the fitted concentration of half-maximal effect)
Thyrotropin receptor (Homo sapiens), sequence (P16473 whole entry, looked up): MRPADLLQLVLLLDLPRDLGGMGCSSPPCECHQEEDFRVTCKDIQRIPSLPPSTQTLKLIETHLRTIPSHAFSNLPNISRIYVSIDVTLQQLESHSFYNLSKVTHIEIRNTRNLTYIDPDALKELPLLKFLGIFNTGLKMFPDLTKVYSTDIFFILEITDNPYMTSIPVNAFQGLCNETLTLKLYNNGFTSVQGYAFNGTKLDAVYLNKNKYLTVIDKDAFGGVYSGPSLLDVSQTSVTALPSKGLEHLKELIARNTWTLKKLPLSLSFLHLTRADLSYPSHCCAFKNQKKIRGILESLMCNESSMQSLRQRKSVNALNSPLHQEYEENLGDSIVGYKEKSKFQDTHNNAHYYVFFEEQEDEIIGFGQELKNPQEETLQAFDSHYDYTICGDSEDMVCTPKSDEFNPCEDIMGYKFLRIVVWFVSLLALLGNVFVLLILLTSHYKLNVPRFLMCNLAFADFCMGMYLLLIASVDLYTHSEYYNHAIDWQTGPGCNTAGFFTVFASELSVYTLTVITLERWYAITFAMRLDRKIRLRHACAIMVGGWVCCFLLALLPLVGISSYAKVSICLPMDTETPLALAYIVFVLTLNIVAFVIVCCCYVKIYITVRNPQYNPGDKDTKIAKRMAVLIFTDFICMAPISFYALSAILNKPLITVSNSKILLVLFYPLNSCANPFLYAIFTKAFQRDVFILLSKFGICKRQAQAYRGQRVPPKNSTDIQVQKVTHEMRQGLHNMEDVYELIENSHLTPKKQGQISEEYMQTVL
Method in brief: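 A cell-based cAMP HTRF format was run in TSHR-transfected HEK293 cells, 800 per well. Treatment: 30 min, room temperature. Detection: 1 h with labelled cAMP and anti-cAMP cryptate. Concentration-response over 15 points, three replicates.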

[9] = qHTS assay to identify small molecule agonists of the hypoxia (HIF-1) signaling pathway - cell viability counter screen (AID 1224844; calls by dose curve; note: nearly all actives have a fitted effect of over 50% in size)
Method in brief: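 Viability counter screen: HRE-bla ME-180 cells plated 5 hrs before compound addition, treated 17 hrs at 37C and 5% CO2, then CellTiter-Glo added after the FRET reporter read; luminescence after 30 min.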

[10] = qHTS assay to identify small molecule agonists of H2AX (AID 1224845; active = well fitted activation curve with a large enough effect in the signal ratio in the repeat runs, not every such curve was filed as active; the % refers to the signal ratio)
Method in brief: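 Phospho-H2AX Ser139 measured by HTRF (ex 320 nm; em 665 and 620 nm) after 24 hr antibody incubation. Compounds, 15 concentrations, 0.76% DMSO, were applied to CHO-K1 cells for 3hr at 37C before lysis.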

[11] = qHTS assay to identify small molecule agonists of the hypoxia (HIF-1) signaling pathway (AID 1224846; active = well fitted activation curve with a large enough effect in the signal ratio in the repeat runs, not every such curve was filed as active; the % refers to the signal ratio)
Method in brief: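 Agonist mode reporter screen. ME-180 cells stably expressing bla under HRE control received test compounds in DMSO for 17 hrs (37C, 5% CO2), and beta-lactamase activity was then detected with the CCF4-AM FRET substrate.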

[12] = qHTS assay to identify small molecule agonists of H2AX - cell viability counter screen (AID 1224847; calls by dose curve; note: nearly all actives have a fitted effect of over 30% in size; note: potency is the fitted concentration of half-maximal effect; for activity change, negative = cytotoxicity: top concentration of the series differs between compounds)
Method in brief: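 Compounds tested at 15 concentrations were incubated 3 hr at 37C with wild-type CHO-K1 cells; cellular ATP-based luminescence (CellTiter-Glo) indicated viability.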

[13] = qHTS RealTime-Glo MT Cell Viability Assay in HepG2 cells - 24 hour (AID 1224867); note: nearly all actives have a fitted effect of over 50% in size
Method in brief: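 qHTS, HepG2, 600 cells/well, RealTime-Glo (NanoLuc + prosubstrate) added with cells; 5 h preincubation; DMSO compound addition; 37 C; luminescence at 0/8/16/24/32/40 h.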

[14] = qHTS RealTime-Glo MT Cell Viability Assay in HEK293 cells - 32 hour (AID 1224868); note: nearly all actives have a fitted effect of over 50% in size; note: potency is the fitted concentration of half-maximal effect; for activity change, negative = cytotoxic: top concentration of the series differs between compounds
Method in brief: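 Assay medium contained NanoLuc luciferase plus cell-permeant prosubstrate, added with HEK293 cells at 600 cells/well. After 5 h at 37 C/5% CO2 compounds were added; plates stayed at 37 C for 40 h with serial luminescence reads.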

[15] = qHTS RealTime-Glo MT Cell Viability Assay in HepG2 cells - 40 hour (AID 1224870); note: nearly all actives have a fitted effect of over 50% in size
Method in brief: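 Real-time viability: cells seeded at 600 per well together with NanoLuc and cell-permeant prosubstrate, compounds added after 5 h incubation. Luminescence tracked at 0, 8, 16, 24, 32 and 40 h of exposure.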

[16] = qHTS assay to identify small molecule agonists of the estrogen related receptor signaling pathway with the pleiotropic PPARgamma coactivator (PGC) from Tox21 10K library (AID 1224842); note: nearly all actives have a fitted effect of over 15% in size
Method in brief: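 Luminescence from One-Glo (30 min, room temperature) measured after PGC/ERR cells had 18 h at 37 C with pinned compound (23 nL in DMSO). Cells had been seeded at 2,000 per well and pre-incubated 6 h.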

[17] = qHTS assay to identify small molecule antagonists of the estrogen related receptor (ERR) signaling pathway from Tox21 library (AID 1224848); note: nearly all actives have a fitted effect of over 50% in size
Method in brief: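 ERR cell line, 2,000 cells/well. 6 h settle, then compound (DMSO) added; 18 h at 37 C; ONE-Glo luminescence after 30 min RT.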

[18] = qHTS assay to identify small molecule agonists of the estrogen related receptor (ERR) signaling pathway from Tox21 library (AID 1224849; calls by dose curve; note: nearly all actives have a fitted effect of over 15% in size); details: ERR reporter cell line, ONE-Glo luciferase, 18 h; at 92.4 µM (top of the series) unless noted
Method in brief: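 Quantitative HTS in agonist format: NTP ERR cell line, compounds transferred in DMSO after 6 h plating, 18 h incubation at 37 C, ONE-Glo luminescence endpoint.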

[19] = A CellTox Green Cytotoxicity Assay to monitor cytotoxicity in HEK293 cells - 0 hour (AID 1224869); note: nearly all actives have a fitted effect of over 50% in size
Method in brief: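 Dead-cell fluorescence measured kinetically: asymmetric cyanine dye, HEK293, 600 cells/well, 5 h settle, 23 nL cpd/DMSO, 37 C, reads 0–40 h every 8 h.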

[20] = qHTS assay to identify small molecule antagonists of the estrogen related receptor signaling pathway with the pleiotropic PPARgamma coactivator (PGC) from Tox21 10K library (AID 1224841; call rule not given here)
Method in brief: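 Cells stably carrying the PGC/ERR reporter, seeded at 2,000 per well, received pin-transferred compounds 6 h post-plating. Exposure lasted 18 h at 37 C. Signal: One-Glo luminescence.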
% is set by controls: 0 for no effect and ±100 for the full control effect.

COC(=O)[C@@H]1CC2=CC(=O)CC[C@]2(C)[C@@]23O[C@@H]2C[C@@]2(C)[C@@H](CC[C@@]24CCC(=O)O4)[C@H]13
inactive: Potency [1] | Potency [2] | Potency [3] | Potency [4] | Potency [5] | Potency [6] | Potency [7] | Potency [8] | Potency [9] | Potency [10] | outcome [11] | Potency [12] | Potency [13] | Potency [14] | Potency [15]

C=CCCCCCCCCCCCCCCCC
inactive: viability change, negative = cytotoxic [1] 0.934% [at 8.39 µM] | activity change, negative = inhibition [2] 0.644% [at 10.5 µM] | viability change, negative = cytotoxic [3] -0.127% [at 8.39 µM] | activity change, negative = cytotoxicity [4] 3.23% [at 8.39 µM] | activity, negative = inhibition [5] 0.748% [at 8.39 µM] | activation [6] -5.43% [at 8.39 µM] | viability change, negative = cytotoxic [7] 2.55% [at 8.39 µM] | activation [16] 0.156% [at 8.39 µM] | activation [8] -8.53% [at 8.39 µM] | activity change, negative = cytotoxicity [9] 3.26% [at 6.97 µM] | activation [11] 0.0723% [at 7.01 µM] | activity change, negative = cytotoxicity [12] 0.307% [at 14 µM] | activity, negative = inhibition [17] 6.89% [at 8.39 µM] | activity change, positive = activation [18] 3.59% [at 8.39 µM] | activity change, negative = cytotoxicity [13] 0.0094% [at 6.97 µM] | activity change, negative = cytotoxic [14] -11.9% [at 6.97 µM] | cytotoxicity [19] -3.01% [at 6.97 µM] | activity change, negative = cytotoxic [15] 26.4% [at 6.97 µM]

Cc1oncc1C(=O)Nc1ccc(C(F)(F)F)cc1
inactive: Potency [1] | Potency [3] | Potency [4] | Potency [5] | Potency [7] | Potency [8] | Potency [9] | Potency [10] | Potency [12] | Potency [13] | Potency [14] | Potency [15]
active: Potency [2] 39.9 µM | Potency [6] 770 nM and 1.06 µM

CCCCCCCCCCCCCCC[C@H](O)[C@@H](N)CO
active: Potency [12] 49.2 µM | Potency [14] 23.9 µM
inactive: Potency [1] | Potency [2] | Potency [3] | Potency [4] | Potency [5] | Potency [6] | Potency [7] | Potency [8] | Potency [9]

CC1CC(=O)NN=C1c1ccc(NCC(C)(C)NCC(O)COc2cc(Cl)ccc2C#N)cc1 (stereo not drawn)
inactive: Potency [1] | Potency [2] | Potency [3] | Potency [4] | Potency [5] | Potency [6] | Potency [16] | Potency [10] | outcome [11] | Potency [12] | activity change, positive = activation [18] -15% [at 42.5 µM] | Potency [13] | Potency [19] | Potency [15]
active: Potency [8] 1.19 µM

CC1(C)C(=O)N(Br)C(=O)N1Cl
inactive: Potency [1] | Potency [2] | Potency [3] | Potency [4] | Potency [5] | Potency [6] | Potency [7] | Potency [20] | Potency [16] | Potency [8] | Potency [9] | Potency [10] | outcome [11] | Potency [12] | Potency [17] | activity change, positive = activation [18] 1.48% | Potency [13] | Potency [14] | Potency [19] | Potency [15]

CC(=O)N(c1onc(C)c1C)S(=O)(=O)c1ccc(N)cc1
inactive: Potency [1] | Potency [2] | Potency [3] | Potency [4] | Potency [5] | Potency [6] | Potency [7] | Potency [8] | Potency [9] | outcome [11] | Potency [12] | Potency [13] | Potency [14] | Potency [19] | Potency [15]

CCCCCCCCSCCO
inactive: Potency [1] | Potency [3] | Potency [4] | Potency [5] | Potency [6] | Potency [7] | Potency [20] | Potency [16] | Potency [8] | Potency [9] | Potency [10] | outcome [11] | Potency [12] | Potency [17] | activity change, positive = activation [18] -3.95% | Potency [13] | Potency [14] | Potency [19] | Potency [15]
active: Potency [2] 71 µM
